PubChem BioAssay
Several values for one entry are separate records, joined by “and”; a condition that tells them apart may be missing. Identical values can stand only once. Activity calls are given as the source filed them. Cut-off read from the data, not from the text of the source, unless noted: active = inhibition above about 42%; inactive = the rest.

How the values were obtained:
[1] = target: Nuclear receptor coactivator 3 (Homo sapiens) (UniProt Q9Y6Q9); test: SRC3 coactivator transcriptional activity inhibitors, confirmation, cell-based, luminescence, quadruplicate (AID 588792;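 active = mean inhibition over 43.08%, the solvent-only control mean plus 3 SD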;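 note: 0% = DMSO treated cells and 100% = gossypol at 36 µM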); settings: HEK293 GAL4-SRC3 luciferase reporter, at 3.6 µM, hits give high values
Nuclear receptor coactivator 3 (Homo sapiens), sequence (Q9Y6Q9 whole entry, looked up, the tested form may be a part): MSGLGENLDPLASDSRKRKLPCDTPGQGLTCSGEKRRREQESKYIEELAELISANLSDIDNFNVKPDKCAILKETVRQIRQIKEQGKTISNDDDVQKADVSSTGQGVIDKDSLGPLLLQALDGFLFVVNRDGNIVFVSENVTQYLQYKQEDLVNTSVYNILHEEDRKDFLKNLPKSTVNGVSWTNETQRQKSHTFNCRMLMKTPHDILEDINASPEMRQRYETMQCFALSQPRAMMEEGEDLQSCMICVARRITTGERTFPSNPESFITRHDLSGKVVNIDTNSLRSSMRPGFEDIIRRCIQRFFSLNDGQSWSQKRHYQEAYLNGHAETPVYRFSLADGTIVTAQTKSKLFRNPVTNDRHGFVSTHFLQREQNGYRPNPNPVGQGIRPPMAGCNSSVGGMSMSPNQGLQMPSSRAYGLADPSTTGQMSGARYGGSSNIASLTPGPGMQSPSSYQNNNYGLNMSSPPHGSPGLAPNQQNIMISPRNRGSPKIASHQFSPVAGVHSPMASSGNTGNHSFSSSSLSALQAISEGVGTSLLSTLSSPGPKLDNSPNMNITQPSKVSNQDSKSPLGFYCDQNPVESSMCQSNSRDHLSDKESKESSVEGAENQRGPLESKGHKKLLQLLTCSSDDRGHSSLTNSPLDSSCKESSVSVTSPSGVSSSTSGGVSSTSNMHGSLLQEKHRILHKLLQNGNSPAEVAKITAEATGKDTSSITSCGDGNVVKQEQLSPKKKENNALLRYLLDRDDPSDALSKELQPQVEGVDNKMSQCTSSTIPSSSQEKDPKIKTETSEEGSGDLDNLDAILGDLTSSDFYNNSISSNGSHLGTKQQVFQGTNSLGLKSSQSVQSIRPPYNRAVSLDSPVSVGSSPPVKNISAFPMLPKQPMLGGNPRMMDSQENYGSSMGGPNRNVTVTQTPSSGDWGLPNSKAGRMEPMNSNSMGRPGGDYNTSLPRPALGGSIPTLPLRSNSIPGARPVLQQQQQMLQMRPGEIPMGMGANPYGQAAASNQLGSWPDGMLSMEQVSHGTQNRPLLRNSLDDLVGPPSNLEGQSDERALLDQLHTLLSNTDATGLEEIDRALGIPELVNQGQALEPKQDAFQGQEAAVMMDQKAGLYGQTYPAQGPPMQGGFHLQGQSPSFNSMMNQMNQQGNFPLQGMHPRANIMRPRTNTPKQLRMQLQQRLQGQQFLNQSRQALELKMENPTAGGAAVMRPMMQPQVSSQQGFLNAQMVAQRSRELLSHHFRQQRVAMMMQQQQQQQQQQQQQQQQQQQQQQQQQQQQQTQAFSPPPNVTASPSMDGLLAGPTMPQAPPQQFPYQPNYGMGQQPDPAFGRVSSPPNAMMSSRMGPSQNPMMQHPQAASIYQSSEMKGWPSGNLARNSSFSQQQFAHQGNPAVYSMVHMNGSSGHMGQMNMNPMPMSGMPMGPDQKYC

[2] = system: transactivating tegument protein VP16 (Human herpesvirus 1), Gal4-VP16 luciferase reporter; test: VP16 transactivation inhibitors, counter-screen for SRC3 inhibitor project, cell-based, luminescence, high throughput (AID 588794; in the data active = inhibition above about 30%); settings: mammalian cells, VP16-driven luciferase reporter luminescence; at 3.6 µM; hits give high values
[3] = target: Nuclear receptor coactivator 1 (Homo sapiens) (UniProt Q15788); test: SRC1 coactivator transcriptional activity inhibitors, confirmation, cell-based, luminescence, quadruplicate (AID 588820;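 active = mean inhibition above 46.68%, the untreated control wells mean plus 3 SD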;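 note: 0% = DMSO wells and 100% = gossypol 36 µM treated wells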); settings: HEK293 GAL4-SRC1 luciferase reporter, at 3.6 µM, hits give high values
Nuclear receptor coactivator 1 (Homo sapiens), sequence (Q15788 whole entry, looked up, the tested form may be a part): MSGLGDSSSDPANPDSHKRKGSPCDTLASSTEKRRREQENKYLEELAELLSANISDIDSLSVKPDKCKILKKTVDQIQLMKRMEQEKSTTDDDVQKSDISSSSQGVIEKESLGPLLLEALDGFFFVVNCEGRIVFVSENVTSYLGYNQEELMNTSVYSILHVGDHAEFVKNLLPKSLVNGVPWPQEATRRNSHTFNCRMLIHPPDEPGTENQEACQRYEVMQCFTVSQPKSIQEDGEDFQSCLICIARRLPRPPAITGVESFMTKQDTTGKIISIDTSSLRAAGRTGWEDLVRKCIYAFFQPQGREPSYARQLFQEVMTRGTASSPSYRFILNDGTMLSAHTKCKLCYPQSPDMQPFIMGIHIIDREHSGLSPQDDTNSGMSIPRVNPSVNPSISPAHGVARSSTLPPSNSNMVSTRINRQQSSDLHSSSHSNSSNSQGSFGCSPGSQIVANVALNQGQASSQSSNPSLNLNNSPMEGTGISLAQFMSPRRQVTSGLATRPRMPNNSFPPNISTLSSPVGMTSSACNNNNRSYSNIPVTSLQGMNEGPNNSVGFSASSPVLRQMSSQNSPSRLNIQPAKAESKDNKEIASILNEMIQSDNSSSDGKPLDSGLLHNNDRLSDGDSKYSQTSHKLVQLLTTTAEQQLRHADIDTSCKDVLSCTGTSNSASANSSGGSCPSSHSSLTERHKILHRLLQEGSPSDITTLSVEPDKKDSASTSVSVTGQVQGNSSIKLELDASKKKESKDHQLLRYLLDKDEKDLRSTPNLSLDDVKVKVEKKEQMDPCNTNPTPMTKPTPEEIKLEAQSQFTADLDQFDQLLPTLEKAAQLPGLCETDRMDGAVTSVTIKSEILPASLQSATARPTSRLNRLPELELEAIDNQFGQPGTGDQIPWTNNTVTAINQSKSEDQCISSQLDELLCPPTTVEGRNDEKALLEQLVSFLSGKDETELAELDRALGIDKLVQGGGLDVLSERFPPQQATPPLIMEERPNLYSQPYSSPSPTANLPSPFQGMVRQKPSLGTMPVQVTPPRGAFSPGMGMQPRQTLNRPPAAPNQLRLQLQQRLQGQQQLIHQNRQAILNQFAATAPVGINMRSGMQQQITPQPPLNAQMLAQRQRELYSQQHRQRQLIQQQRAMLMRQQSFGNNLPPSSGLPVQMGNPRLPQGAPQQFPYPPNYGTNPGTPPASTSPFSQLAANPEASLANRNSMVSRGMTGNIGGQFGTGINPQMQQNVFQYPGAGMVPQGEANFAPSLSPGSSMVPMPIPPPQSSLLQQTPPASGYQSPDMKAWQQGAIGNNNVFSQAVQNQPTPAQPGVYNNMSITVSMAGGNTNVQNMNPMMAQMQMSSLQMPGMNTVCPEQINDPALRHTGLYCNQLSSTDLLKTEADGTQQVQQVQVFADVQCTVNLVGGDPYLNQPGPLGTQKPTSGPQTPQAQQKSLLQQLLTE

[4] = VP16 transactivation inhibitors, counter-screen for SRC1 inhibitor project, cell-based, luminescence, high throughput (AID 588824; in the data active = inhibition above about 25%); settings: cell-based VP16 transactivation luciferase luminescence; at 3.6 µM; hits give high values
[5] = StAR promoter reporter inhibitors, counter-screen for LRH-1 inverse agonist project, cell-based, luminescence, high throughput (AID 651611; in the data active = inhibition above about 28%); settings: StAR promoter luciferase reporter counterscreen, at 3.6 µM, hits give high values
[6] = target: Nuclear receptor subfamily 5 group A member 2 (Homo sapiens) (UniProt O00482); test: LRH-1 (NR5A2) inverse agonists, retest, confirmation, cell-based, luminescence (AID 651613); settings: cell-based LRH-1 luciferase reporter, inverse agonism; at 3.6 µM; hits give high values;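 note: HEK293T cells co-transfected with LRH-1 and StAR promoter luciferase reporter; 0% = vehicle wells and 100% = parental cells lacking receptor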
Nuclear receptor subfamily 5 group A member 2 (Homo sapiens), sequence (O00482 whole entry, looked up): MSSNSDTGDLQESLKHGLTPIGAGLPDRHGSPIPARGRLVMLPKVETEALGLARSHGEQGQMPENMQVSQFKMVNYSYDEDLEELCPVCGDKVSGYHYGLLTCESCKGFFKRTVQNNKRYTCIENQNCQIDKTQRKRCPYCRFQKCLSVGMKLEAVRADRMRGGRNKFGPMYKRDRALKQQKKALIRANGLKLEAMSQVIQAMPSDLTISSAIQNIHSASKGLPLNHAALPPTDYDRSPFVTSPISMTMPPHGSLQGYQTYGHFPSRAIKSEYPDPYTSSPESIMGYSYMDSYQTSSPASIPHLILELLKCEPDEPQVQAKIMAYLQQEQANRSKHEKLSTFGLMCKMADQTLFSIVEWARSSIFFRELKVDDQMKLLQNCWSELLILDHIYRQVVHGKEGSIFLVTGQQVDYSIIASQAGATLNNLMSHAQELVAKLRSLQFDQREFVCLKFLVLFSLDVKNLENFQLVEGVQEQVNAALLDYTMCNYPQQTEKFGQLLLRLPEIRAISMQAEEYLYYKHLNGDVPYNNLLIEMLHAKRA

[7] = target: Steroidogenic factor 1 (Homo sapiens) (UniProt Q13285); test: SF1 (NR5A1) inverse agonists, counter-screen for LRH-1 inverse agonist project, cell-based, luminescence, high throughput (AID 651614; in the data active = inhibition above about 44%;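 note: cells cotransfected with StAR promoter reporter and SF1 expression vector; 0% = vehicle on cells with receptor and 100% = vehicle on cells lacking receptor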); settings: cell-based SF1 luciferase reporter, at 3.6 µM, hits give high values
Steroidogenic factor 1 (Homo sapiens), sequence (Q13285 whole entry, looked up, the tested form may be a part): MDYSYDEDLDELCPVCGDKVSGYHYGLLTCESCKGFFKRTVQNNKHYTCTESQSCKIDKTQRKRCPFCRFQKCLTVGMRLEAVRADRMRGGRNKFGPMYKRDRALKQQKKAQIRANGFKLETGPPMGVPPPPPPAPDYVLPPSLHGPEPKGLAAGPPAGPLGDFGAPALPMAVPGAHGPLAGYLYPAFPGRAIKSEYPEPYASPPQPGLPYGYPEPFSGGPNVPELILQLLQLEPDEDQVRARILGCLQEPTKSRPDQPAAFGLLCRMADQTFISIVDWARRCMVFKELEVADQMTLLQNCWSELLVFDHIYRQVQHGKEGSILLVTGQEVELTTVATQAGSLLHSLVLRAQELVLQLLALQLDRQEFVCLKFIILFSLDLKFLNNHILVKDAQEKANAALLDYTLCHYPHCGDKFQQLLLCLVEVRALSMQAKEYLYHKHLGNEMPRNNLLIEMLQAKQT

[8] = VP16 transactivation reporter inhibitors, counter-screen for LRH-1 inverse agonist project, cell-based, luminescence, high throughput (AID 651615; in the data active = inhibition above about 33%); settings: Gal4-VP16 luciferase reporter cells, at 3.6 µM, hits give high values

Measured: inhibition

N=c1c2c(n(Cc3cccc(Cl)c3)c3c1CCC3)CCCC2
inactive: [1] 42.1% | [3] 40.5%
active: [2] 65.2% | [4] 73.9% | [5] 53.3% | [6] 108% | [7] 83.8% | [8] 85.4%

OCCCNc1cc(-c2ccnc(Nc3cccc(Cl)c3)n2)ccn1
active: [1] 95.9% | [2] 97.1% | [3] 84.5% | [4] 96.3% | [5] 89.9% | [6] 108% | [7] 96.5% | [8] 97.9%

Cc1ccc(-c2cn(-c3ccccc3)c3[n+]2CCCS3)cc1
active: [6] 80.1% and 61.7% | [7] 61.2% and 59.6% | [8] 64.2% and 56.1%
inactive: [1] 1.67% | [2] 27.5% | [3] 9.91% | [4] 19.5% | [5] 24.4% and 12.1%

O=C(NC(NC(=S)N1CCOCC1)C(Cl)(Cl)Cl)c1ccc(Cl)cc1 (stereo not drawn)
active: [5] 47.4% | [6] 53.2% | [7] 50.2%
inactive: [1] 30.4% | [2] 18.7% | [3] 23% | [4] 15% | [8] 20.3%

COC1C=CC=C(C)C(=O)NC2=CC(=O)C(N)=C(CC(C)CC(OC)C(O)C(C)C=C(C)C1OC(N)=O)C2=O (stereo not drawn)
inactive: [3] 18.4%
active: [1] 78.9% | [2] 81.6% | [4] 82.3% | [5] 73.2% | [6] 93.7% | [7] 85.5% | [8] 85.7%

C=CS(=O)(=O)N(Cc1ccc(Cl)c(Cl)c1)C[C@@H](O)CO
inactive: [1] 42.6% | [2] 19.1% | [3] 8.46% | [4] 13.3% | [8] 28.3%
active: [5] 55.4% | [6] 50.4% | [7] 58%

CC(C)CC[n+]1ccccc1/C=C/c1ccc(N(C)C)cc1
active: [1] 60.5% | [2] 79.3% | [3] 54.6% | [4] 79.3% | [5] 64.3% | [6] 105% | [7] 90.4% | [8] 87.1%

O=C1C(Nc2ccccc2)=C(N2CCCCC2)C(=O)c2ccccc21
active: [2] 39.6% | [4] 35.9%
inactive: [1] 19.4% | [3] 44.4% | [5] -2.41% | [6] 22.5% | [7] 6.41% | [8] 12.1%

COC(=O)C1=C(CN2CCCc3ccccc32)NC(=O)NC1c1ccc(F)cc1 (stereo not drawn)
inactive: [6] 17% | [8] 4.51%
active: [1] 65.7% | [2] 32.3% | [3] 60% | [4] 34.7% | [5] 71.5% | [7] 63.3%

CC(=NNC(=S)Nc1ccccc1Cl)c1ccccn1
active: [2] 71.8% | [4] 73% | [5] 84.3% | [6] 106% | [7] 91.1% | [8] 83.9%
inactive: [1] 41.9% | [3] 18.6%

CC1(C)CC(N2CCCCC2)=CC(=[N+]2CCCCC2)C1
active: [2] 44.1% | [4] 39.7% | [5] 30.1% | [6] 80% | [7] 69.1% | [8] 67.3%
inactive: [1] 21.5% | [3] 14.8%

CC#CC[N+](C)(C)CCCCCCCCCCCC
inactive: [1] 32.2% | [3] 22.1%
active: [2] 39.2% | [4] 32.1% | [5] 33% | [6] 65.2% | [7] 65.9% | [8] 63.5%

Cn1cnc([N+](=O)[O-])c1Sc1nc(N)nc2c1ncn2C1OC(CO)C(O)C1O (stereo not drawn)
inactive: [2] 14.7% | [3] -6.11% | [4] 9.12% | [7] 24.3%
active: [1] 43.8% | [5] 56.1% | [6] 52% | [8] 45.1%

CC1(C)N=C(N)N=C(N)N1CCCCc1ccccc1
inactive: [2] 24.4% | [7] 38.2%
active: [1] 45.9% | [3] 56.8% | [4] 30.3% | [5] 61.4% | [6] 48.8% | [8] 35.7%

COc1cccc(/C=N/NC(=O)c2ccc(-c3ccccc3)cc2)c1O
inactive: [1] 28.9% | [3] 37.3% | [7] 36.4%
active: [2] 39.8% | [4] 40.6% | [5] 48.9% | [6] 81% | [8] 80.1%

COc1ccccc1N1CCN(Cc2cc(Br)c(O)c3ncccc23)CC1
inactive: [1] 21.4% | [2] 3.52% | [3] -1.06% | [4] -1.42% | [5] 23.9% | [6] 23.9% | [8] 21.7%
active: [7] 42.8%

CCN1/C(=C/c2ccc3cccc(C)c3[n+]2CC)Sc2ccccc21
inactive: [1] 35.1% | [3] 26%
active: [2] 63.3% | [4] 71.4% | [5] 57% | [6] 105% | [7] 77% | [8] 80.5%

c1ccc(-c2cccc(-c3ccccn3)n2)nc1
active: [1] 75.8% | [2] 39.9% | [3] 56.6% | [4] 32% | [5] 82.3% | [6] 96.7% | [7] 71.8% | [8] 41.8%

COc1ccccc1NC(=S)NN=C(C)c1ccccn1
inactive: [1] 4.97% | [3] -16.5%
active: [2] 65.2% | [4] 64% | [5] 81.8% | [6] 98.4% | [7] 85.8% | [8] 70.8%

CN(Cc1cnc2nc(N)nc(N)c2n1)c1ccc(C(=O)NC(CCC(=O)O)C(=O)O)cc1 (stereo not drawn)
inactive: [2] 22% | [4] 10.5% | [8] 19.9%
active: [1] 66.2% | [3] 52.3% | [5] 76.1% | [6] 50.5% | [7] 46.2%

c1ccc(-c2ccc(-c3nc(-c4ccccn4)no3)cc2)cc1
inactive: [3] -28.2% | [6] 13.6%
active: [1] 43.5% | [2] 35.9% | [4] 39.4% | [5] 42.4% | [7] 54.8% | [8] 30.9%

CN(C(=O)OC(C)(C)C)c1ccc(-c2nc3ccccc3s2)cc1
active: [1] 87.1% | [2] 84.5% | [3] 78.8% | [4] 76.6% | [5] 75.6% | [6] 80.9% | [7] 77.3% | [8] 78.5%

CCOc1ccccc1O[C@H](c1ccccc1)[C@H]1CNCCO1
inactive: [1] 3.48% | [2] -0.26% | [3] -8.72% | [4] 1.35% | [5] 12.6% | [6] 8.61% | [7] 13.7% | [8] 11.6%

COCCn1c(C)cc(C2=NNC(=Nc3ccccc3)SC2)c1C
inactive: [1] -62.4% | [2] -40.8% | [3] -119% | [4] -64% | [5] -73.4% | [6] -77.6% | [7] -67.8% | [8] -136%

Cc1cccc(-n2c(N)c(-c3nc4ccccc4n3C)c3nc4ccccc4nc32)c1
inactive: [1] -11.4% | [2] -15% | [3] -14.8% | [4] -15.4% | [5] 8.3% | [6] -11.5% | [7] 10.3% | [8] 1.82%

O=[N+]([O-])c1ccc(Sc2cccc[n+]2[O-])c2nonc12
active: [1] 98.7% | [2] 95.4% | [3] 91.7% | [4] 93.3% | [5] 98.1% | [6] 111% | [7] 99.2% | [8] 98.9%

Cc1ccc(-c2cc3cccc[n+]3cc2-c2ccc(C)cc2)cc1
active: [1] 72.3% | [2] 53.5% | [4] 64.4% | [5] 56.9% | [6] 91.7% | [7] 83.4% | [8] 79.4%
inactive: [3] 35.9%

CCC(C)(C)c1ccc(OCCCC[n+]2cccc(C)c2C)c(C(C)(C)CC)c1
active: [1] 56.1% | [2] 72.2% | [4] 71% | [5] 58% | [6] 88.1% | [7] 85.2% | [8] 80.9%
inactive: [3] 43.5%

CCCCC(=O)NC(c1ccc(Cl)cc1Cl)c1ccc2cccnc2c1O (stereo not drawn)
inactive: [1] 39.4% | [2] 24.5% | [3] 27.4%
active: [4] 27.2% | [5] 64% | [6] 82% | [7] 60.9% | [8] 71.7%

CC(=O)N(/N=C1\Sc2ccccc2C1=O)c1ccc(C)cc1C
active: [1] 54.1% | [2] 37.7% | [4] 25.4% | [7] 48.8%
inactive: [3] 2.03% | [5] -1.06% | [6] 11.9% | [8] -16.6%

CCN1CCN(/C=N/c2nc3c(s2)CCCC3)CC1
inactive: [1] 19.2% | [2] -9.09% | [3] -62.9% | [4] -59.3% | [5] -69.4% | [6] -91.2% | [7] -86.7% | [8] -69.9%

CC[n+]1c(/C=C/N(C)c2ccccc2)oc2ccccc21
inactive: [1] 34.7% | [3] 16.9%
active: [2] 55.8% | [4] 55.2% | [5] 31.9% | [6] 82% | [7] 69% | [8] 73.2%

CCCCCC[n+]1ccccc1/C=C/c1ccc(N(C)C)cc1
active: [1] 89.5% | [2] 88.2% | [3] 64% | [4] 86.2% | [5] 81.5% | [6] 110% | [7] 94.8% | [8] 94.7%

CCCC(=O)NC(c1ccc(Cl)cc1)c1ccc2cccnc2c1O (stereo not drawn)
active: [4] 40.2% | [5] 71.8% | [6] 83.3% | [7] 74.9% | [8] 74.8%
inactive: [1] 31% | [2] 28% | [3] 15.5%

N=c1ccn(CC(=O)c2ccc(-c3ccccc3)cc2)cc1
active: [2] 43.3% | [4] 57.5% | [5] 46.2% | [6] 92.8% | [7] 76.3% | [8] 76.5%
inactive: [1] 37% | [3] 26.1%

CCC(=O)Nc1cccc(C(=O)/C=C/c2cc(Br)ccc2OC)c1
active: [1] 70.8% | [2] 62.1% | [3] 60.6% | [4] 59.4% | [5] 81.2% | [6] 105% | [7] 94.1% | [8] 82.9%
